Screens as filed in PubChem BioAssay.
Shown are actives, neighbours in structure and some others; about 7.3% of the full set was active somewhere.
HCV inhibitor – HCV inhibition. Huh7.5.1 HCVcc-Cre infection, luciferase reporter, 44 h. Potency, µM (highest dose often 41.8 µM), inactives show at the top dose activity change, negative = inhibition, actives largely listed as inhibitors. 3.4% of 340,000 active. AID 651820; active means well fitted inhibition curve with a large enough effect; inconclusive means small, poorly fitted or top-dose-only effect, or another doubt; inactive means no such curve, though single readings can be large or run the other way; further: potency means the concentration at half of the fitted maximal effect
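Infectious HCVcc-Cre (~0.5 moi) was added to cells just after compound, with cells seeded 4 h earlier at 1,000 per well. Luciferase activity after 44 h culture reported infection; substrate was incubated 15 min at room temperature before reading.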
FMDV antiviral – antivirals against foot and mouth disease virus. FMDV antiviral cell-based qHTS. 1.2% of 410,000 active. Potency, µM (doses to about 57.9 µM), without a hit: top-dose activity change, negative = inhibition, usual class: inhibitors; calls by dose curve; tested in HEK293T cells; further: read-out not given here; potency means the concentration at half of the fitted maximal effect; nearly all actives have a fitted effect of over 45% in size
HCMV antiviral – human cytomegalovirus inhibition | activity change, negative = inhibition, % at 57.5 µM | AID 1259415 | HFF cells, HCMV-luciferase reporter, 72 h; active compounds read low | 4.5% of 410,000 active; in the data active means activity change below about -60%; inconclusive means no clear call, values can overlap the other calls; inactive means above about -39%
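Compounds were evaluated in HFFs infected with an HCMV luciferase reporter virus (MOI 1 PFU/cell). Luciferase in lysates collected 72 h post infection served as the replication measure.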
Vaccinia Venus – vaccinia inhibition (Venus reporter); 0.46% of 330,000 active; Vaccinia virus Venus reporter expression, fluorescence; AID 720580; Potency, µM (doses to about 36.5 µM), for the others: at the top dose activity change, negative = inhibition, hits mostly inhibitors; calls by dose curve; tested in A549 cells; further: potency means the concentration at half of the fitted maximal effect; nearly all actives have a fitted effect of over 30% in size
VACV mCherry inh – vaccinia inhibition (mCherry reporter); Vaccinia virus mCherry reporter infection, fluorescence; Potency, µM (top dose mostly 36.5 µM), inactives show top-dose activity change, negative = inhibition, most hits filed as inhibitors; 0.63% of 310,000 active; calls by dose curve; tested in A549 cells; further: potency means the concentration at half of the fitted maximal effect; nearly all actives have a fitted effect of over 35% in size
Starred values were filed as active, the others as inactive; i = inactive; ? = inconclusive; · = no result given; [ ] = dose if it differs, or a comment. On the % scale 0 is the no-effect control and ±100 the full control effect.

SMILES	HCV inhibitor	FMDV antiviral	HCMV antiviral	Vaccinia Venus	VACV mCherry inh
CC(O)[C@H]1CN=C(N)N1CCc1cc(C(F)(F)F)cc(C(F)(F)F)c1 (stereo partly specified)	15.9%	-1.8%	-5.1	-1.9%	-20.1%
Cc1cc(C)cc(NC(=O)c2cccc(N3C(=O)C4C5C=CC(C5)C4C3=O)c2)c1 (stereo unspecified)	-12.1%	9.8%	-12.6	-9.4%	-18.0%
Cc1cc(C2=NNC(=NC3CC3)SC2)c(C)n1-c1ccccc1F	11.2µM*	0.01µM*	-96.8*	·	·
COc1ccccc1/C=N/N1CCN(c2ccc(Cl)cc2)CC1	-0.5%	-15.7%	-0.6	·	·
O=C1CC2OCC=C3CN4CCC56c7ccccc7N1C5C2C3CC46 (stereo unspecified)	·	-15.9%	·	·	·
O=C(Nc1ccccc1Br)N1CCN2CCCCC2C1 (stereo unspecified)	·	-5.1%	-11.0	-9.8%	-6.1%
CSCCC(c1nnnn1Cc1ccccc1)N1CCC2(CC1)C(=O)NCN2c1ccccc1 (stereo unspecified)	·	-17.4%	-6.4	-3.6%	14.6%
COc1ccc(NC(=O)CCc2c(C)nc3c(-c4ccccc4)c(C)nn3c2C)cc1Cl	·	-17.8%	-11.9	-3.3%	-12.9%
CC1Cc2ccccc2N1C(=O)CSc1nc2ccc(NC(=O)COc3ccccc3)cc2s1 (stereo unspecified)	·	-15.4%	-1.2	-20.6%	-17.8%
CCOC(=O)[C@]12Cc3ccccc3[C@H]1N(Cc1ccccc1)C(=O)c1cc(F)c(F)cc12	·	25.1µM*	?	-12.9%	-14.6%
C=C(C)Cn1c(=O)n(CC2CS2)c2ccccc21 (stereo unspecified)	3.5%	-23.3%	?	?	?
COc1ccccc1NC(=O)CSc1nc2n[nH]c(C)c2c(=N)n1-c1ccccc1Cl	11.2µM*	?	-6.8	·	·
CCOCCCn1c(=N)c(S(=O)(=O)c2ccc(Cl)cc2)cc2c(=O)n3cccc(C)c3nc21	·	-2.8%	-4.5	-6.6%	-17.8%
c1ccc(Cn2c3ccccc3c3nnc(SCCN4CCCCC4)nc32)cc1	-21.2%	-25.2%	-60.1*	-2.1%	-5.2%
Cc1ccc(NC(=O)CSc2nc3n[nH]c(C)c3c(=N)n2-c2ccccc2C)cc1C	·	?	-27.3	-13.1%	-19.3%
CCCCN(CC)C(=O)CSc1nc2n[nH]c(C)c2c(=N)n1-c1cccc(C)c1	11.2µM*	?	?	?	?
O=[N+]([O-])c1cc(-c2nc(-c3ccccc3)no2)ccc1N1CCN(c2ccccc2)CC1	·	-8.6%	8.0	-4.2%	-12.6%
FC(F)Oc1ccc(COc2ccc3c(-c4ccccn4)noc3n2)cc1	·	·	12.1	·	·
CCN(CCCNC(=O)c1nn(-c2ccc(OC)c(Cl)c2)c(=O)c2c1c1ccccc1n2C)c1ccccc1	·	-15.9%	10.1	-10.0%	-12.5%
CC(=O)c1cc2c(cc1NC(=O)C1CC1)OCO2	11.2µM*	-8.7%	10.0	-15.8%	·
O=c1[nH]c2ccccc2n1C1CCN(C(CCc2ccccc2)c2nnnn2Cc2ccccc2)CC1 (stereo unspecified)	·	35.5µM*	-103.0*	11.2µM*	?
CC1=CC2OC3CC4OC(=O)C=CC=CC(C(C)O)OCC(O)C5(C)OC5C(=O)OCC2(CC1O)C4(C)C31CO1 (stereo unspecified)	·	·	-97.6*	·	·
Cc1ccc(Oc2nc(-c3ccccc3)ncc2S(C)(=O)=O)cc1	3.4%	0.0%	2.2	-6.8%	·
COCCNC(=O)C1(C)CCCN(C(=O)c2c(F)ccc(C)c2F)C1 (stereo unspecified)	·	-16.3%	-63.6*	-8.0%	i
CS(=O)(=O)c1sc(C#N)c2c1C(=O)CC(c1ccccc1)C2 (stereo unspecified)	?	11.2µM*	-104.4*	·	·
SMILES	HCV inhibitor	FMDV antiviral	HCMV antiviral	Vaccinia Venus	VACV mCherry inh
Cc1ccccc1C(=O)Nc1ccc2c(C#N)c3nc4ccccc4nc3n2c1	0.9%	?	-65.0*	271.1%	66.5%
O=C(Cc1cc(=O)[nH][nH]1)N/N=C/c1cccc2ccccc12	-1.0%	7.3%	-89.6*	·	·
CCCCn1c(=O)[nH]c(=O)c2c(C(=O)OCC)cc(-c3cccs3)nc21	10µM*	?	-25.1	-3.2%	-3.1%
Cc1nn(-c2ccc(N3CCCC3)nn2)c(C)c1CCC(=O)NCc1ccc(F)cc1	·	-0.7%	?	-4.4%	-8.6%
COc1c(C)cc(C(=O)C2CCCN(C(=O)CCc3scnc3C)C2)cc1C (stereo unspecified)	10µM*	-13.4%	-62.1*	-15.6%	-25.0%
Cc1ccc(C)c(S(=O)(=O)c2nnn3c2nc(NC2CCCC2)c2sccc23)c1	·	?	-106.6*	?	?
Cc1cccc(Nc2nnc(SCC(=O)NC(=O)Nc3ccc4c(c3)OCCO4)s2)c1	1.7%	-4.3%	-96.0*	-20.1%	i
N#Cc1c(NC(=O)c2ccc(Cn3cc(Br)cn3)o2)sc2c1CCCCCC2	?	?	-98.9*	·	·
Cc1cc(C(=O)N/N=C/c2ccc([N+](=O)[O-])s2)c2ccccc2n1	11.2µM*	-16.5%	-70.4*	28.2µM*	10µM*
COc1cccc(C2c3cccn3-c3ccccc3N2C=NC(C)(C)C)c1 (stereo unspecified)	·	·	22.5	·	·
O=C(Cn1c(=O)n(CC2CS2)c2ccccc21)N1CCCCCC1 (stereo unspecified)	8.1%	16.4%	-69.9*	-12.9%	i
CN1CCc2c1nc1ccccc1c2N=C1CCCN1Cc1ccccc1	?	-27.7%	-61.3*	·	·
Nc1[nH]n2c(=O)cc(-c3ccccc3)nc2c1N=Nc1ccc(S(N)(=O)=O)cc1	1.0%	-4.7%	-8.9	-5.8%	-0.7%
Cc1cc(=O)[nH]c2nnc(SCC(N)=O)n12	·	3.8%	-3.0	-4.4%	-12.0%
COc1ccc(C2CCCN2C(=O)Nc2ccc(Cl)cc2)cc1OC (stereo unspecified)	?	-8.2%	-72.3*	-21.3%	i
COc1ccccc1-c1nc(SCC(=O)Nc2ccc(C)c(C)c2)n[nH]1	·	-38.7%	21.6	-3.3%	-2.4%
O=S(=O)(c1cccc(Cl)c1)c1nnn2c1nc(NC1CCCC1)c1sccc12	·	-3.4%	-22.8	-17.8%	-11.1%
FC(F)Sc1ccc(N=C2NN=C(c3ccc4c(c3)OCCO4)CS2)cc1	10µM*	-6.7%	2.3	·	·
CC(=O)c1c(C)[nH]c(C(=O)OCc2cccc(C)c2)c1C	15.8µM*	12.0%	-16.4	-8.2%	i
COC(=O)C1C=CC(OC2OC(COC(C)=O)C(OC(C)=O)C(OC(C)=O)C2OC(C)=O)n2c(=O)n(-c3ccccc3)c(=O)n21 (stereo unspecified)	10µM*	25.1µM*	-97.7*	?	10µM*
Cc1cnc(CNC(=O)c2c3n(c(C)cc2=O)-c2ccccc2SC(c2ccsc2)C3)cn1 (stereo unspecified)	·	-15.1%	·	-10.4%	-11.7%
O=C(C1CCC(CNc2nc(=S)[nH]c3ccccc23)CC1)N1CCN(c2ccccn2)CC1 (stereo unspecified)	·	?	-107.4*	-14.7%	-14.9%
O=C(Cc1ccccc1)N1CCN(c2ccc([N+](=O)[O-])cc2)CC1	-15.8%	?	-63.6*	·	·
O=C(/C=C\c1ccccc1[N+](=O)[O-])Nc1ccccc1	-24.7%	4.5%	57.4	·	·
CCCc1nc2ccccc2c(C(=O)OCC(=O)NCc2ccc3c(c2)OCO3)c1CC	?	?	-7.5	·	·
CCc1c(C)sc2c1CCN(Cc1ccccc1F)C2c1ccccc1 (stereo unspecified)	·	?	-105.1*	-15.0%	-17.4%
O=C(Oc1ccccc1C(=O)Nc1ccccc1)c1ccccc1Br	-25.3%	-29.2%	-66.2*	?	?
